Assay results: PubChem BioAssay (Tox21)
Records with an inconclusive call do not appear. A call without a number means that no potency is given here. Activity calls are given as the source filed them. Calls come from the whole dose curve; as a rule, active = well fitted inhibition curve with a large enough effect in the signal ratio in the repeat runs (not every such curve was filed as active); inconclusive = weak or mixed curves, or effect the other way; inactive = no such curve, though single readings can be large or run the other way; the % refers to the signal ratio.

target: Glucocorticoid receptor (Homo sapiens) (UniProt P04150); test: qHTS assay to identify small molecule antagonists of the glucocorticoid receptor (GR) signaling pathway (AID 720692); details: GR-bla HeLa, beta-lactamase FRET ratio, dexamethasone-stimulated, 18 h; series mostly up to 58.5 µM
Sequence (P04150 whole entry, looked up): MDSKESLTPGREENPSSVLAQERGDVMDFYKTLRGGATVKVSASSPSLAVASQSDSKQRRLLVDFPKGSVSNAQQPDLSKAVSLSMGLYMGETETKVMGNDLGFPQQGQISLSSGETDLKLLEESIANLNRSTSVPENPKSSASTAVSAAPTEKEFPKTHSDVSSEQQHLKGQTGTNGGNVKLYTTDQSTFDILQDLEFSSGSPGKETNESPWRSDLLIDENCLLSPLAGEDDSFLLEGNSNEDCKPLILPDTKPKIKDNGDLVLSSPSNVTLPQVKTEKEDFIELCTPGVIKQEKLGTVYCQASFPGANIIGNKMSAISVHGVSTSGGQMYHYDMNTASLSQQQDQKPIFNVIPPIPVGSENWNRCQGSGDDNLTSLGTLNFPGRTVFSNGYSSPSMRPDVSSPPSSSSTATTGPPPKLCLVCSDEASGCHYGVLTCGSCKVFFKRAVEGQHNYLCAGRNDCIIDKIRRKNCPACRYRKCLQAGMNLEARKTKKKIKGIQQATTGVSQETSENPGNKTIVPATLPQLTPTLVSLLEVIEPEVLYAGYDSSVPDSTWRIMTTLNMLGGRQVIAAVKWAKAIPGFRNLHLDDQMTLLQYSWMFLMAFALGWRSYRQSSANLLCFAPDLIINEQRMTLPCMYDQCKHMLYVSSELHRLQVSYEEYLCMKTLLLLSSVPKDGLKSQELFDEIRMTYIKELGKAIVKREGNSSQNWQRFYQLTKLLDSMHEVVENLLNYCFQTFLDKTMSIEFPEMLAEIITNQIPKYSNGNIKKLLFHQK
Summary of the method: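 Inhibition of dexamethasone-driven (5 nM final) beta-lactamase expression was measured in GRE-reporter HeLa cells over 18 h at 37C. Fluorescence was read after 2 h with the B/G FRET substrate at room temperature.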
Potency is the fitted concentration of half-maximal effect.

| SMILES | Potency |
| --- | --- |
| Clc1cc(Cl)c(Cl)cc1Cl | inactive |
| NCc1cccc(CN)c1 | inactive |
| O=S(=O)(O)CCS | inactive |
| CCCCCCCCC | inactive |
| C=C1C2CCC(C2)C1(C)C (stereo unspecified) | inactive |
| OCCOCCOCCOCCO | inactive |
| C=C(C)C(=O)OCCC[Si](OC)(OC)OC | inactive |
| CS(=O)(=O)c1ccc([C@@H](O)[C@@H](CO)NC(=O)C(Cl)Cl)cc1 | inactive |
| C=C(C#N)C(=O)OCC | inactive |
| CCCCCCCCCCCCN | inactive |
| CC1=C(CC(=O)O)c2cc(F)ccc2/C1=C\c1ccc(S(C)=O)cc1 (stereo unspecified) | inactive |
| O=C(O)c1cc(-c2ccccc2)nc2ccccc12 | inactive |
| Cc1ccc(N)c(S(=O)(=O)O)c1 | inactive |
| CCOC(=O)[C@H](CCc1ccccc1)N[C@@H](C)C(=O)N1Cc2ccccc2C[C@H]1C(=O)O | inactive |
| Nc1nc2ncc(CNc3ccc(C(=O)N[C@@H](CCC(=O)O)C(=O)O)cc3)nc2c(=O)[nH]1 | inactive |
| CCOC(=O)/C=C\C(=O)OCC | inactive |
| CCCCNC(N)=O | inactive |
| Cc1cc(Cc2ccc(N)c(C)c2)ccc1N | inactive |
| Oc1c(Cl)cc(Cl)c(Cl)c1Cl | 49 µM (active) |
| Clc1ccc(Cl)c(Cl)c1Cl | inactive |
| Cc1cc(=O)[nH]c(C(C)C)n1 | inactive |
| Cn1c([N+](=O)[O-])cnc1COC(N)=O | inactive |
| CCCCC(CC)COC(=O)CCCCCCCC(=O)OCC(CC)CCCC (stereo unspecified) | inactive |
| NC(=O)/N=N/C(N)=O | inactive |
| CCC(=O)O | inactive |
| CC(C)(CO)COC(=O)C(C)(C)CO | inactive |
